For 82 molecules, inhibition results are on record in PubChem BioAssay AID1438 (Sanford-Burnham Center for Chemical Genomics, 2008).

Each structure is given as a SMILES string. Out of some 2,200 compounds screened, about 45 (2%) were called active. A selection follows. Measured potencies and affinities stand elsewhere. Unmarked numbers belong to inactive results. How the calls were made is not given here.

This test deals with Runt-related transcription factor 1 (Homo sapiens) + Core-binding factor subunit beta (Homo sapiens) (UniProt Q01196+Q13951). Briefly: Runt domain/CBFb-SMMHC interaction disruptors – biochemical, TR-FRET (AID 1438). The note with it: at 20 µM, stronger effect = higher value. Background: Time-resolved FRET reads energy transfer from a long-lived donor to a nearby acceptor.
Runt-related transcription factor 1 (Homo sapiens) + Core-binding factor subunit beta (Homo sapiens), sequence (Q01196 whole entry, looked up, the tested form may be a part): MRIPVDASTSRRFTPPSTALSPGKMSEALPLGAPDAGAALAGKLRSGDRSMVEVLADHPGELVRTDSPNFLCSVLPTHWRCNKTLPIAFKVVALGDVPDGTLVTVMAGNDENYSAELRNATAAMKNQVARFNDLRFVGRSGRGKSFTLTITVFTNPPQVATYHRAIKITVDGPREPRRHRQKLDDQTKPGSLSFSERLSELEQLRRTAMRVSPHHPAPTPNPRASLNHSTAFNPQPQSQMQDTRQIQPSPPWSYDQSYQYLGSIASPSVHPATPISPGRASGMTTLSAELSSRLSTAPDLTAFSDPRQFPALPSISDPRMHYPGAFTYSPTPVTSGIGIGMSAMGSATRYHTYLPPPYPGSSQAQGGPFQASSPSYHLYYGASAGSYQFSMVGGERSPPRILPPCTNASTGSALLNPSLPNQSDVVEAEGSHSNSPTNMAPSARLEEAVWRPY
Runt-related transcription factor 1 (Homo sapiens) + Core-binding factor subunit beta (Homo sapiens), sequence (Q13951 whole entry, looked up, the tested form may be a part): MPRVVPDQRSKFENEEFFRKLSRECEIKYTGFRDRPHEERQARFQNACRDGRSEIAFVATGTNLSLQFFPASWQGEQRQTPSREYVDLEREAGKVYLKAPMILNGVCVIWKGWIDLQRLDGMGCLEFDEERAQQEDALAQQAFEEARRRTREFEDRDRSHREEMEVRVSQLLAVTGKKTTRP
One may read the inhibition as the relative decrease from the control value, in per cent. Consider `CCOC(=O)c1cc2c(=O)n3ccccc3nc2n(CC2CCCO2)c1=NC(=O)/C=C/c1ccccc1` (configuration not stated), for which the inhibition is 3.6%. Then `Cc1cc(-c2nc3cccnc3s2)ccc1NS(=O)(=O)c1cccs1`, with -9.2%; and `CCOCCCn1c(=N)c(C(=O)NCc2ccc3c(c2)OCO3)cc2c(=O)n3cccc(C)c3nc21`, with 1.9%. Then `COc1ccccc1NC(=O)c1cc2ccccc2o/c1=N\O`, with 30.6%; and `C=CCOc1ccc(C2C(C#N)=C(N)N(Nc3ccccc3)C3=C2C(=O)CCC3)cc1OC` (configuration not stated), with 32.3%.

Take `COc1c(O)ccc2c1CN1CCc3cc4c(cc3C1C2)OCO4` (configuration not stated): the inhibition is -9.6%. As for `c1ccc(-c2onc3cc4c(cc23)OCCO4)cc1`, the inhibition was 17.4%. On to `N=c1c(C(=O)NCc2ccc(F)cc2)cc2c(=O)n3ccccc3nc2n1CCCN1CCOCC1`, for which the inhibition was 38.7%.

For `COc1ccc(C2C3=C(CC(C)(C)CC3=O)Nc3c2c(=O)[nH]c2nc(C)nn32)cc1` (configuration not stated), the inhibition is 17.2%. For `CCN1C2=C(C(=O)CCC2)C(c2ccc(O)c(Br)c2)C2=C1CCCC2=O`, the inhibition was 19.7%. Then `O=C(O)c1ccc(N=c2oc3cc(O)ccc3cc2C(=O)NCc2ccccc2)cc1`, with -1.1%; and `Cn1c(C(=O)NCCC2=CCCCC2)cc2c(=O)n3ccccc3nc21`, with 34.3%; and `CCOC(=O)c1cc(C(=O)OCC)c2ccccn2c1=O`, with 25.7%.

Take `CCOC(=O)C1=C(CSc2nc3c(cc2C#N)CN(C)CC3)OC(N)=C(C#N)C1c1ccncc1` (configuration not stated): the inhibition is 35.4%.

For `O=C(CCC(=O)N/N=C/c1cc(Cl)cc(Cl)c1O)NCc1ccccc1`, the inhibition is -4.9%. The same measure for `CCOC(=O)c1c(NC(=O)C(F)(OC)C(F)(F)F)sc2c1CCN(C)C2` (configuration not stated): -4.1%; for `CCN1C=C(C(=O)OC)C(c2cccc(OC)c2OC)C(C(=O)OC)=C1`: -23.2%; for `Cn1c(C(=O)NCc2ccccn2)cc2c(=O)n3ccccc3nc21`: 11.6%. Take `Cc1cc(=O)oc2cc(OC(=O)c3cncc(Br)c3)ccc12`: the inhibition was -4.4%. In the case of `CCCn1c(C)nc2c(c1=O)c1nc3ccccc3nc1n2CCC1=CCCCC1`, the inhibition is 36.3%. The same measure for `COc1ccccc1-n1c(SCc2cc(=O)oc3cc(O)ccc23)nc2ccccc2c1=O`: 29.8%.

In the case of `CCc1ccc(S(=O)(=O)Nc2ccc(-c3nc4cccnc4s3)cc2)s1`, the inhibition is 44%.

Regarding `COc1cc(/C=N/N2CCN(C3c4ccccc4-c4ccccc43)CC2)cc(OC)c1O`, the inhibition was 33.8%.

As to `CCOC(=O)CCc1c(C)c(C#N)c2nc3ccccc3n2c1-n1ccnc1`, the inhibition is -4%. The same measure for `O=c1cc(-c2ccc(O)cc2)oc2cc(O)c(C3OC(CO)C(O)C(O)C3O)c(O)c12` (configuration not stated): -6.5%; for `CCOC(=O)C1=C(CSc2nc3c(cc2C#N)CN(C)CC3)OC(N)=C(C#N)C1c1ccccc1` (configuration not stated): 29.2%. Then `Nc1ccc2c(C(F)(F)F)cc(=O)oc2c1`, with 18.1%; and `CC(C)Cn1c(N)c(C(=O)NCCN2CCOCC2)c2nc3ccccc3nc21`, with 46.7%.

In the case of `O=c1[nH]c2ccccc2nc1/C=C/c1ccccc1`, the inhibition is -5.7%. For the molecule `CCCCCCc1cc2cc(S(=O)(=O)c3ccc(Cl)cc3)c(=O)oc2cc1O`, the inhibition is 12.2%. Then `CCn1c(O)c(C=Nc2ccccc2)sc1=S`, with -3.7%.

Take `CCOc1ccc(-n2c(N)c(C(=O)NCc3ccco3)c3nc4ccccc4nc32)cc1`: the inhibition is 43.5%.

As for `O=S(=O)(Nc1ccc(-c2nc3cccnc3s2)cc1)c1cccs1`, the inhibition is 29.2%.

Turning to `Cc1cccn2c(=O)c3cc(C(=O)NCc4ccco4)c(=N)n(C(C)C)c3nc12`, the inhibition was 32.5%. The same measure for `COc1cc(-c2nnc(SCc3cc(=O)oc4cc(O)c(O)cc34)o2)cc(OC)c1OC`: 49.9%; for `CCCN1C2CCCC1CC(NC(=S)Nc1ccc(OC)cc1)C2` (configuration not stated): -12%. Take `CNc1sc(C(=O)c2cccs2)c(N)c1-c1nc2ccccc2s1`: the inhibition is 35.8%. Then `CCOC(=O)c1cc2c(=O)n3cccc(C)c3nc2n(CC(C)C)c1=NC(=O)c1ccco1`, with -5.3%; and `Cc1cc(C)cc(Oc2nc3ccccn3c(=O)c2/C=C(\C#N)C(=O)NC2CCS(=O)(=O)C2)c1` (configuration not stated), with -134%; and `CCOC(=O)c1cc2c(=O)n3ccccc3nc2n(CCCOC)c1=NC(=O)c1ccncc1`, with 2.5%. Take `CC(=O)N1c2ccccc2C2(O)N=C(C)SC12` (configuration not stated): the inhibition is 28.9%. Then `O=C(c1ccccc1)c1cnc(Nc2ccc(Cl)c(Cl)c2)s1`, with 29.7%; and `Cc1cc(Nc2ccccc2)nc2cc(O)ccc12`, with 15.5%; and `CCC(C)n1c(=N)c(C#N)cc2c(=O)n3cccc(C)c3nc21` (configuration not stated), with -18.9%. Turning to `CC(=O)Nc1nc2n(n1)C(c1ccc(Cl)cc1)C=C(C)N2` (configuration not stated), the inhibition is 45.7%.

Take `CCOc1ccc2nc(NCCNC(=S)NCCCN(C)C)c(C#N)cc2c1`: the inhibition was -5.8%.

With `COc1ccc(/C=C2/C(=O)ON=C2c2ccccc2)cc1OC`, the inhibition was -3.7%.

Take `c1cc2c(cc1-c1csc(NNC3=NCCCCC3)n1)OCCO2`: the inhibition was -4.3%. Then `N=c1c(C(=O)NCc2ccco2)cc2c(=O)n3ccccc3nc2n1Cc1ccccc1`, with 65% (active). Then `N#Cc1c(NCCO)nc(NCc2ccccc2)c2c1CCN(Cc1ccccc1)C2`, with 48.5%.

Turning to `CCOC(=O)c1cc2c(=O)n3ccccc3nc2n(Cc2ccco2)c1=NC(=O)c1cccc(OC)c1`, the inhibition was -10.1%. Turning to `COCCN1C=C(C(=O)OC)C(c2ccccc2C(F)(F)F)C(C(=O)OC)=C1`, the inhibition is 44%.

Regarding `Cc1cccn2c(=O)c3cc(C(N)=S)c(=N)n(CCCN4CCOCC4)c3nc12`, the inhibition was -11.3%. Then `O=C1CCCC2=C1C(c1ccc(Br)cc1)c1c([nH]c(=S)[nH]c1=O)N2` (configuration not stated), with 42.6%; and `COC(=O)C1C(O)CCC2CN3CCc4c([nH]c5ccccc45)C3CC21` (configuration not stated), with -11.7%. The same measure for `O=C1C2C3C=CC(CO)(O3)C2C(=O)N1c1ccc(-c2ccccc2)cc1` (configuration not stated): 27.4%; for `Cc1cc(O)ccc1N/C=C(\C#N)c1nc2ccccc2o1`: 8%; for `CC1=CC(c2ccc(Cl)cc2)n2nc(NC(=O)CCC(=O)O)nc2N1` (configuration not stated): -7.4%.

With `CCOC(=O)C1=C(CSc2nc3c(cc2C#N)CN(C)CC3)OC(N)=C(C#N)C1c1ccc(F)cc1` (configuration not stated), the inhibition was 22.5%. Then `O=C(Cn1c2ccccc2c(=O)c2ccccc21)Nc1cccc(F)c1`, with 39%; and `N#Cc1c(N)n(CCc2ccc(F)cc2)c2nc3ccccc3nc12`, with 32%; and `CN1CCc2cc3c(c4c2[C@H]1[C@H](O)c1ccccc1-4)OCO3`, with 18.4%.

Regarding `CCn1c(=N)c(S(=O)(=O)c2ccccc2)cc2c(=O)n3ccccc3nc21`, the inhibition is -19.8%. Then `CCOC(=O)c1cc2c(=O)n3ccccc3nc2n(Cc2ccco2)c1=NC(=O)c1ccc(OC)cc1`, with -16.9%. Then `COCCOC(=O)C1=C(C)NC2=C(C(=O)CC(C)(C)C2)C1c1cccnc1` (configuration not stated), with 35.5%; and `CC(=O)Nc1sc2c(c1C(N)=O)CCN(Cc1ccccc1)C2`, with -0.2%. Then `CCN1CCc2c(C#N)c(N3CCOCC3)nc(NCc3ccccc3)c2C1`, with 35.4%; and `Cc1cccn2c(=O)c3cc(C(=O)NCc4ccco4)c(=N)n(CCc4ccccc4)c3nc12`, with -9.3%. Turning to `Cn1c(=O)nc2n(Cc3ccccc3)c3ccccc3cc-2c1=O`, the inhibition is 36.1%. The same measure for `O=c1c2ccccc2sn1-c1nccs1`: -7%; for `CCCOc1c(Br)cc(C2C3=C(CCCC3=O)N(CC)C3=C2C(=O)CCC3)cc1OC`: -13.6%. Then `CCCS(=O)(=O)c1c(S(=O)(=O)CCC)c2c(C)cccn2c1C(=O)N/N=C/c1cc(O)cc(O)c1`, with 1.8%; and `COCCCNC(=O)c1c(N)n(-c2ccccc2)c2nc3ccccc3nc12`, with -6.7%; and `CCOc1ccc2nc(NCCNC(=O)CC)c(C#N)cc2c1`, with 33.5%. With `Cc1ccc2nc3c(cc(S(=O)(=O)c4ccccc4)c(=N)n3Cc3ccco3)c(=O)n2c1`, the inhibition is -7.9%.

Regarding `COc1ccc(CCn2c(N)c(C(=O)NCc3ccco3)c3nc4ccccc4nc32)cc1`, the inhibition was 46.3%. The same measure for `O=C(O)c1cc2ccc3ccccc3c2oc1=O`: 34.5%. The same measure for `CCOC(=O)Cc1csc(/N=C/c2c(O)n(-c3ccc(C)c(C)c3)c(=O)c3ccccc23)n1`: 5%. The same measure for `Cc1cc(N2C(=O)C=CC2=O)c([N+](=O)[O-])cc1C`: 52.7% (active). Consider `CC1(C)CC(=O)C2=C(C1)Nc1ccccc1NC2`, for which the inhibition is -9.5%. The same measure for `C=CCNC(=O)/C(C#N)=C/c1c(N(Cc2ccccc2)Cc2ccccc2)nc2ccccn2c1=O`: 19.2%; for `Cc1cccn2c(=O)c3cc(C(=O)NCC4CCCO4)c(=N)n(CCN4CCOCC4)c3nc12` (configuration not stated): 11.3%.
